# Laboratory results reported in PubChem BioAssay.
# Values without a mark were called inactive. The rule behind the calls is not given here.
# Molecular target: Pantothenate synthetase (Mycobacterium tuberculosis (strain ATCC 25618 / H37Rv)) (UniProt P9WIL5)
# Assay: Recombinant Mtb pantothenate synthetase (PanC) inhibitors, coupled enzyme, confirmatory (AID 375);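 note: 0% = full reaction with vehicle and 100% = no enzyme background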
# Details: coupled enzyme assay; at 10 µM, active compounds read high
# Pantothenate synthetase (Mycobacterium tuberculosis (strain ATCC 25618 / H37Rv)), sequence (P9WIL5 whole entry, looked up): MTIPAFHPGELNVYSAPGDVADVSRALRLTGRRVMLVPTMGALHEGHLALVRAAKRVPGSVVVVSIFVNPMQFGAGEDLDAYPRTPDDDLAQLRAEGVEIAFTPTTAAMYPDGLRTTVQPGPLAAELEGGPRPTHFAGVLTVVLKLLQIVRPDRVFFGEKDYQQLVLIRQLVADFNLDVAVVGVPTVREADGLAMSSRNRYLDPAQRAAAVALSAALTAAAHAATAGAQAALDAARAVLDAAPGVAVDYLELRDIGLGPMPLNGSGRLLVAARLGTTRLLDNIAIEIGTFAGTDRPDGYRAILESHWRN
row,SMILES,inhibition [%]
1,O=c1[nH]c2ccccc2nc1NCCN1CCOCC1,1
2,CCCCCn1c(CN(C)Cc2ccccc2)nc2c1c(=O)n(C)c(=O)n2C,1
3,O=C(Cn1nc(Cc2ccncc2)c2ccccc2c1=O)N1CCc2ccccc2C1,0
4,COc1ccc(C2=NOC(C(=O)NCCCN3CCOCC3)C2)cc1 (stereo not given),5
5,COc1ccc(CCNC(=O)CCN2C(=O)C3CC=CCC3C2=O)cc1OC (stereo not given),0
6,CC1CNCCN1S(=O)(=O)c1cccc2cnccc12 (stereo not given),5
7,CCCCC(=O)O[C@]1(C(=O)CO)CC[C@H]2[C@@H]3CCC4=CC(=O)CC[C@]4(C)[C@H]3[C@@H](O)C[C@@]21C,10
8,Cc1ccc(S(=O)(=O)NCC(=O)OCC(=O)Nc2ncc(Cl)cc2Cl)cc1,0
9,COc1ccccc1N1CCN(Cc2nnnn2CCc2ccccc2)CC1,0
10,O=C(CSc1nc2ccc(Cl)cc2[nH]1)NCc1ccco1,0
11,O=C(CCN1C(=O)C2C3C=CC(C3)C2C1=O)NC1CCCc2ccccc21 (stereo not given),1
12,COC(=O)C1=C(C)NC(C)=C(C(=O)OC)C1C1CC=CCC1 (stereo not given),3
13,CN(C)CC(O)COc1ccc(-c2ccc(C#N)cc2)cc1 (stereo not given),3
14,COc1ccc(C)cc1NC(=O)CN1CCN(S(=O)(=O)c2ccc(Cl)cc2)CC1,0
15,CCN(C(=O)c1c(-c2ccccc2)noc1C)c1ccccc1,0
16,Cc1cccn2c(=O)c3cc(C#N)c(=O)n(CCCN4CCOCC4)c3nc12,0
17,Cn1c(=N)c(S(=O)(=O)c2ccccc2)cc2c(=O)n3ccccc3nc21,2
18,CCN1CCN(C(=O)c2ccc3c(=O)n(C4CCCC4)c(=S)[nH]c3c2)CC1,0
19,CN1CCN(c2nc3c(c(=O)[nH]c(=O)n3C)n2CCOc2ccccc2)CC1,0
20,O=C(c1ccco1)N1CCN(C(=O)C2CC(c3ccc(F)cc3)=NO2)CC1 (stereo not given),0

row,SMILES,inhibition [%]
1,Cc1sc2nc(CN3CCN(S(=O)(=O)c4cccc5nonc45)CC3)[nH]c(=O)c2c1C,0
2,Cc1cccc(Cn2c(SCC(=O)Nc3ccccc3)nc3c2c(=O)[nH]c(=O)n3C)c1,3
3,CCOC(=O)C(NC(C)=O)(Nc1ccc(S(=O)(=O)Nc2nccs2)cc1)C(F)(F)F (stereo not given),3
4,Cc1cccc(CCNC(=O)CCc2nc(-c3ccccc3F)no2)c1,0
5,CC1CCCN(C(=O)c2cc(F)c(F)cc2Cl)C1 (stereo not given),0
6,CCN(CC)Cc1csc(C(N)=O)c1,5
7,O=C(CCS(=O)(=O)c1cccc2nsnc12)NCc1ccccc1,0
8,Cn1c(SC/C=C/c2ccccc2)nnc1-c1cnccn1,1
9,CCOC(=O)C1CCN(c2c(Nc3ccc4c(c3)OCCO4)c(=O)c2=O)CC1,0
10,CC(=O)N1c2c(cc(Br)cc2S(=O)(=O)N2CCN(c3ccccn3)CC2)CC1C (stereo not given),0
11,COc1ccc(C2C(C(C)=O)=C(C)N=c3s/c(=C/c4ccc5c(c4)OCO5)c(=O)n32)cc1 (stereo not given),0
12,C/C(CC(O)(/C=N/O)c1ccccc1)=N\O (stereo not given),1
13,C[N+]12CCC(CC1)C(OC(=O)C(O)(c1ccccc1)c1ccccc1)C2 (stereo not given),0
14,COc1ccc(-c2nnc(SCC(=O)Nc3sc4c(c3C#N)CCC4)n2CC2CCCO2)cc1 (stereo not given),0
15,CCc1ccc(NC(=O)c2cccnc2)cc1,16
16,Cc1ccc(-c2nnc3ccc(SCC(=O)NCc4ccco4)nn23)cc1,0
17,COc1ccccc1OCCNC(=O)c1cccs1,0
18,Cc1cccc(NC(=O)c2cnc3sccn3c2=O)n1,4
19,COc1ccc(NC(=O)N(C2CCCCC2)C2CCN(C(C)C)CC2)c(OC)c1,0
20,COc1cc(NC2=CC(=O)CC(C)(C)C2)cc(OC)c1,0
